Measured values taken from the supplement of paper PMC10338343.
± gives the standard deviation.

Experiments:
[1] = system: MILI (PIWIL2) piRISC loaded with piRNA #1 (26 nt); assay: pre-steady-state target cleavage rate (min^-1); guide: piRNA #1 5'p-UGAGGUAGUAGGUUGUAUAGUAUCCA; higher = faster piRNA-guided slicing of the target; settings: auxiliary factor: 500 nM mouse GTSF1
Summary of the method: (§1)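 The method was Cleave-'n-Seq, in which uncleaved targets from a transcribed, DNA-blocked target RNA library were sequenced after exposure to active affinity-purified piRISC carrying one synthetic guide, with or without GTSF1 partner protein. Reactions contained 0.1 nM library, 1 nM piRISC and, where present, 500 nM GTSF1 in HEPES–potassium acetate buffer at 33 °C for 0–8 or 0–960 min. Reads were normalised to depth and to weakly complementary targets, three trials were pooled, and k3 was capped at 0.0001 min^-1. The pre-steady-state cleavage rate came from a burst-and-steady-state fit.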

[2] = system: EfPiwi piRISC loaded with piRNA #1 (26 nt); assay: pre-steady-state target cleavage rate (min^-1); auxiliary factor: 500 nM Ephydatia muelleri Gtsf1; guide: piRNA #1 5'p-UGAGGUAGUAGGUUGUAUAGUAUCCA; MIWI and MILI are mouse PIWI proteins and EfPiwi is from a freshwater sponge; tags in brackets are library labels; higher = faster piRNA-guided slicing of the target
Summary of the method: as §1

Row | Sequence | pre-steady-state target cleavage rate [1] | pre-steady-state target cleavage rate [2]
1 | GGAGACCUUACUAUCCAACCUACUACCUCA | 0.17 ± 0.018 | 0.0791 ± 0.034
2 | GGAGACGGUACUAUACAACCUACUACCUCA | 0.187 ± 0.016 | 0.0154 ± 0.0059
3 | GGAGUGGAUACUAUACAACCUUCUACCACA | 0.00348 ± 0.0024 | 0.00272 ± 0.0016
4 | GGAGACCUAACUAUACAACCUACUACCACA | 0.176 ± 0.038 | 0.00545 ± 0.0034
5 | GGAGUGGAUACUAUACAACGAACUACCUCA | 0.00366 ± 0.0017 | 0.00257 ± 0.0018
6 | GGAGACCAUACUAUACUACCUACUACCUCA | 0.158 ± 0.017 | 0.00859 ± 0.0036
7 | GGAGAGGAUACUAUACAACACUACUACCUCA | 0.00372 ± 0.0023 | 0.00804 ± 0.0043
8 | GGAGUGGAUACAUAACAACCUACUACCUCA | 0.113 ± 0.0099 | 0.00683 ± 0.0044
9 | GGAGACUAUACUAUACAACCUACUACCUCA | 0.171 ± 0.014 | 0.0352 ± 0.014
10 | GGAGACCAAACUAAACAACCUACUACCUCA | 0.104 ± 0.027 | 0.00793 ± 0.0036
11 | GGAGUGGAUACUAUACAACCUACUACGAGA | 0.0112 ± 0.004 | 0.00447 ± 0.0022
12 | GGAGACGAUACUAUACAACCUACUACGUCA | 0.081 ± 0.012 | 0.00658 ± 0.002
13 | GGAGACCUAUGAAUACAACCUACUACCUCA [g2:g18:cont:t1A] | 0.00878 ± 0.0033 | 0.00706 ± 0.0032
14 | GGAGAGGACUACUAUACAACCUACUACCUCA | 0.186 ± 0.016 | 0.00553 ± 0.0037
15 | GGAGACGAUACUAUACAACCUACGACCUCA | 0.146 ± 0.019 | 0.00449 ± 0.0018
16 | GGAGACCAAACUAUACAACCUACUACCUGA | 0.133 ± 0.045 | 0.00429 ± 0.0028
17 | GGAGACCUUACUAUACAUCCUACUACCUCA | 0.292 ± 0.024 | 0.00607 ± 0.0029
18 | GGAGACCUUACUUUACAACCUACUACCUCA | 0.129 ± 0.01 | 0.00728 ± 0.0042
19 | GGAGAGGUUUCUAUACAACCUACUACCUCA | 0.14 ± 0.013 | 0.00427 ± 0.004
20 | GGAGUGGAUACUAUACAACGUACUACCUCA | 0.0277 ± 0.0034 | 0.00682 ± 0.0022
21 | GGAGACCUAUGUAUACAACCUACUACCUCA [g2:g19:cont:t1A] | 0.0765 ± 0.012 | 0.00649 ± 0.0034
22 | GGAGACCAUACUAUACAAGGUACUACCUCA | 0.0713 ± 0.0087 | 0.00335 ± 0.0029

Row | Sequence | pre-steady-state target cleavage rate [1] | pre-steady-state target cleavage rate [2]
23 | GGAGACCUAACUAUACAACCUACCACCUCA | 0.0488 ± 0.014 | 0.00588 ± 0.0042
24 | GGAGUGGAUACAAUACAACCUACUACCUGA | 0.0731 ± 0.011 | 0.00396 ± 0.0018
25 | GGAGACGAAACUAUACAACCUUCUACCUCA | 0.00739 ± 0.0047 | 0.00751 ± 0.0034
26 | GGAGACCAUACUAUACAAGCUACUACCUGA | 0.157 ± 0.019 | 0.00543 ± 0.0026
27 | GGAGACCUUACUUUACAUCCUACUACCUCA | 0.26 ± 0.022 | 0.00417 ± 0.0035
28 | GGAGACCAUACUAUACAACCUAGUACCUCA | 0.0657 ± 0.013 | 0.00446 ± 0.0014
29 | GGAGUGGAUACUAUAACAACCUACUACCUCA | 0.171 ± 0.0095 | 0.0556 ± 0.021
30 | GGAGACCUAACUAUACUACCUACUACCUCA | 0.125 ± 0.022 | 0.00314 ± 0.0024
31 | GGAGAGGAUAGUAUACAACCUAGUACCUCA | 0.0263 ± 0.008 | 0.00231 ± 0.002
32 | GGAGACCAUACUAUACAACCUACUACCUCU [g2:g23:cont:t1U] | 0.254 ± 0.024 | 1.45 ± 0.55
33 | GGAGACCUAUGCAUACAACCUACUACCUCA | 0.0358 ± 0.0081 | 0.0042 ± 0.0037
34 | GGAGACCAUUCUAUACAACCUACUACCACA | 0.159 ± 0.018 | 0.00335 ± 0.0031
35 | GGAGACGAUUCUAUACAAGCUACUACCUCA | 0.239 ± 0.01 | 0.00369 ± 0.003
36 | GGAGACCUAUGAUAACAACCUACUACCUACA | 0.0036 ± 0.0024 | < 0.0001
37 | GGAGACGAUACUAUACAACCUACUACCUCCA | 0.214 ± 0.014 | 0.02 ± 0.0073
38 | GGAGACGAUUACUAUACAACCUACUACCUCA | 0.147 ± 0.0094 | 0.0159 ± 0.0066
39 | GGAGAGGAUACUAUACAACGUUCUACCUCA | 0.00213 ± 0.0019 | 0.00409 ± 0.0022
40 | GGAGACCUAACUAUACAACCUACUACCUCCA | 0.123 ± 0.021 | 0.015 ± 0.0066
41 | GGAGUGGAUACUAUACAACCUACUACUCUCA | 0.14 ± 0.012 | 0.00513 ± 0.0029
42 | GGAGAGGAUACUAUAAAACCUACUACCUCA | 0.181 ± 0.013 | 0.00425 ± 0.0029
43 | GGAGACCUUACAAUACAUCCUACUACCUCA | 0.232 ± 0.021 | 0.00553 ± 0.004
44 | GGAGACCUAUCUAAACAACCUACUACCUCA | 0.0794 ± 0.014 | 0.00381 ± 0.0037

Row | Sequence | pre-steady-state target cleavage rate [1] | pre-steady-state target cleavage rate [2]
45 | GGAGUGGAUACUAUACAACCAAGUACCUCA | 0.00277 ± 0.0018 | 0.00281 ± 0.0018
46 | GGAGACGAUACUAUACAACCUACUACCUUCA | 0.194 ± 0.018 | 0.0163 ± 0.0063
47 | GGAGACGAUACUUACAACCUACUACCUCA | 0.114 ± 0.01 | 0.00671 ± 0.0036
48 | GGAGUGGUUACUAUACAUCCUACUACCUCA | 0.295 ± 0.014 | 0.00608 ± 0.0026
49 | GGAGACGAUACUAUACAAGCUUCUACCUCA | 0.0442 ± 0.0052 | 0.0034 ± 0.0019
50 | GGAGUGGAUGCUAUACAACCUACUACCUCA | 0.152 ± 0.022 | 0.0921 ± 0.046
51 | GGAGACGAUUCUAUACUACCUACUACCUCA | 0.213 ± 0.011 | 0.00459 ± 0.0029
52 | GGAGACCAUACUAUACAUCCUAGUACCUCA | 0.0776 ± 0.018 | 0.00345 ± 0.0019
53 | GGAGAGGAUACCAUACAACCUACUACCUCA | 0.167 ± 0.021 | 0.0957 ± 0.032
54 | GGAGAGGAUACUAUAGAACCUACUACGUCA | 0.0326 ± 0.0058 | 0.00228 ± 0.0021
55 | GGAGUGGAUACUAUACAACCUACUCACCUCA | 0.166 ± 0.02 | 0.00247 ± 0.0014
56 | GGAGACCUAUCUUAUACAACCUACUACCUCA | 0.145 ± 0.031 | 0.0118 ± 0.0052
57 | GGAGAGGAUACUAUACAACCUAAUACCUCA | 0.0575 ± 0.01 | 0.00595 ± 0.0025
58 | GGAGACCAUACUAGUACAACCUACUACCUCA | 0.089 ± 0.011 | 0.00796 ± 0.0044
59 | GGAGUGGAAUCUAUACAACCUACUACCUCA | 0.152 ± 0.0088 | 0.00913 ± 0.0055
60 | GGAGACCUAUCUAUACAACGUACUACCACA | 0.0153 ± 0.0035 | 0.00343 ± 0.0031
61 | GGAGAGGAUACUAUAGAUCCUACUACCUCA | 0.242 ± 0.024 | 0.00654 ± 0.0034
62 | GGAGAGGAUACUAUACAAUCUACUACCUCA | 0.129 ± 0.0097 | 0.0116 ± 0.0062
63 | GGAGACCAUACUAUGACAACCUACUACCUCA | 0.165 ± 0.017 | 0.00762 ± 0.0033
64 | GGAGACCUUACUAGACAACCUACUACCUCA | 0.155 ± 0.015 | 0.0104 ± 0.0051
65 | GGAGACCAUACUAUACAACCUACUAGCCUCA | 0.176 ± 0.024 | 0.00697 ± 0.0031
66 | GGAGACCAUACUAUACAUCCUACUACCUGA | 0.23 ± 0.034 | 0.00312 ± 0.0018
